The source of these data is the supplement of paper PMC6555819.

The test system of the first assay is PPARg:RXRa IVT, anti-PPARg (NR concentration 270 nM, RXRa partner concentration 90 nM). Kind of assay: PBM binding z-score (relative to random genomic background probes); higher = stronger binding; sequences stand for … in GC…GCGATTGACAGCGTAGAATGAAGG
Put shortly: (§1)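 Binding buffer was PBS pH 7.4 with 2% milk, 0.02% Triton X-100, 1 mM DTT, 0.2 mg/mL BSA and 0.4 mg/ml salmon testes DNA. In it, ligand-free nuclear receptor dimers were incubated 1 h on custom Agilent 4×180K protein-binding microarrays carrying double-stranded probes. Antibodies against each partner (one per run) detected binding, and z-scores were calculated against random background probes after regression normalization of scanned fluorescence.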
Sequence CATGCTAGGTCAATGGTCAGCTAAAGCAGCTCGC showed a PBM binding z-score of 3.53.
Sequence TTACCAAGGTGAAGGTCGTTGACCCCTCTGTAGA yielded a PBM binding z-score of 3.73.
Turning to TTACCAGGGTGAGCTGAGGTCGTTGATCCAACTC, the PBM binding z-score worked out at 1.4.
Still for that read-out and setting: as for CCTACTGGGCCCTCAGGTCATTGATATCAACGTT, the figure is 1.11; as for ACTAGCAGGCTAAGGGTCACTCAAGATTAGTCCG, 3.12.
As for TCTTTTAGATCAGCAGGTTAAGAAAGCTGGCCAA, the PBM binding z-score worked out at 0.4.
Sequence AGAATGAGGTTATTAAGTTCAGGGAATTGCGGTC yielded a PBM binding z-score of 2.49.
The same measure, in the same setting: as for CGGCCTAGGTCAGGGCCAGTATAGGAGGAACGTT, the figure is 1.22.
Still for that read-out and setting: as for ACTATTAGTTGACTGAGGGCAACCGATACGACGC, the figure is 0.702; as for CATTACGGGTCACGAGGTTATAGCACGACGAGCG, 5.99; as for CTACCAAGGTGAACAAGGTCATTGATTACTATTC, 4.07.
Regarding TCTGCTAGTTCAGTTGGTCAGCTAACGAGCTGCC, the PBM binding z-score was 0.394.
The same measure, in the same setting: as for GCTAGTTGGTCAGTAAAAGGTCACAAACCGGTCG, the figure is 2.83; as for ATCGAGAGGTCGTGAGGTGAGTATACAGAAAGGC, 2.04.
Sequence CGTCCAAGGTCAAACGTCAGTGAAGAGATGACGG showed a PBM binding z-score of 4.1.
On the same count and under the same terms, as for ATTTCTAGGTAACCAAGTTCAGTGAATGCCGAAC, the figure is 4.97.
The sequence CGTCAAAGTTCACGGTAACGTAACAGAAAGCAGC had a PBM binding z-score of 2.31.
For the sequence TTACCAAGGTGAAAGGTCGTAGATGCACGCCTTG, the PBM binding z-score came out at 5.05.
Still for that read-out and setting: as for ATATCTAGGTAACCAAGTTCAGTGAATGCCGAAC, the figure is 6.81; as for ATCTCAAGGTAAAGTTCAGTGAAAGATCGATAGA, 1.36; as for CCTACTGGGCCATCAGGGCATTGATATCAACGTT, 3.99.
CCTATGAGTTGACCATAAGGGCAACCGAAGCTCG: the PBM binding z-score was found to be 0.26.
TCTGCTAGGTGAGTTGGTCAGCTAACGAGCTGCC: the PBM binding z-score was determined as 1.52.
For the sequence GGAACGAGGGCAAAGTTGCTAGCATCTGTCGACG, the PBM binding z-score came to 3.83.
With ATCGCTAGGTAAGACTCAGTTCAGTGAAGAACGC, the PBM binding z-score is -0.264.
Turning to ATCTCAAGGTAACAAGTTCAGTGAAAGAGAGGAC, the PBM binding z-score was determined as 1.3.
Same read-out and setting: as for CCTTACGGCTCACTGACAGGTTATAGCATTTGGA, the figure is -0.612; as for TCTATTGGTTGAAGGGCAACCGACGAGTCCGTTT, 0.82; as for TCTATTAGTTGAAGCGCAACCGACGAGTCCGTTT, 0.202.
CGCCCAAGGTCATAGGAGGTCAGTGAAGACAGAT returned a PBM binding z-score of 4.26.
ATATCTAGGTTAAGGGTCATTCAGGTTGGTTCGC returned a PBM binding z-score of 8.2.
Sequence CAAACTAGGTCACGAAAGGTCAAAGTAGAATGAC gave a PBM binding z-score of 9.02.
Consider ACTATTAGTTGACTTAGGGCAACCGGTACGACGC, for which the PBM binding z-score worked out at 0.506.
Consider CAAACTAGGTCAAAGTCAAAGTCGGTTTGTGCCA, for which the PBM binding z-score worked out at 8.78.
Regarding CCTACTGGGCCATTCAGAGGTCATTTATCATATG, the PBM binding z-score worked out at 4.38.
Same read-out and setting: as for TCATATAGGTAAATGCTAGGTTAAAGTCCGATCT, the figure is 2.47.
With TTACCAAGGTGAGGGTCGTTGATCCCTCTGTAGA, the PBM binding z-score was found to be 2.21.
Turning to CCTAGCAGGCCAGGGTCAATCAAGCATTTCGCTT, the PBM binding z-score is 0.837.
As to TCTCAAAGTTCAAAGGTAACGTAAGTATCCACAC, the PBM binding z-score came out at 1.65.
ATATGTAGGTTATCGGGTCATTTAGTTTGCGCAT: the PBM binding z-score is 7.25.

Another assay deals with PPARg DBDmut:RXRa IVT, anti-PPARg (DBD mutation: PPARg1 K132A/R137A, NR concentration 270 nM, RXRa partner concentration 90 nM). The description is as above. Put shortly: as §1
CATGCTAGGTCAATGGTCAGCTAAAGCAGCTCGC registered a PBM binding z-score of -0.274.
As for TTACCAAGGTGAAGGTCGTTGACCCCTCTGTAGA, the PBM binding z-score is -0.0772.
The sequence TTACCAGGGTGAGCTGAGGTCGTTGATCCAACTC displayed a PBM binding z-score of -1.02.
In the case of CCTACTGGGCCCTCAGGTCATTGATATCAACGTT, the PBM binding z-score was -0.224.
Sequence ACTAGCAGGCTAAGGGTCACTCAAGATTAGTCCG came in with a PBM binding z-score of 0.0604.
TCTTTTAGATCAGCAGGTTAAGAAAGCTGGCCAA showed a PBM binding z-score of 0.922.
Sequence AGAATGAGGTTATTAAGTTCAGGGAATTGCGGTC showed a PBM binding z-score of 1.24.
Turning to CGGCCTAGGTCAGGGCCAGTATAGGAGGAACGTT, the PBM binding z-score is -2.1.
ACTATTAGTTGACTGAGGGCAACCGATACGACGC registered a PBM binding z-score of 1.12.
On the same count and under the same terms, as for CATTACGGGTCACGAGGTTATAGCACGACGAGCG, the figure is 1.73; as for CTACCAAGGTGAACAAGGTCATTGATTACTATTC, 0.536.
TCTGCTAGTTCAGTTGGTCAGCTAACGAGCTGCC: the PBM binding z-score is -0.505.
Still for that read-out and setting: under GCTAGTTGGTCAGTAAAAGGTCACAAACCGGTCG stands -0.571; under ATCGAGAGGTCGTGAGGTGAGTATACAGAAAGGC, 1.16.
Same read-out and setting: as for CGTCCAAGGTCAAACGTCAGTGAAGAGATGACGG, the figure is 0.591; as for ATTTCTAGGTAACCAAGTTCAGTGAATGCCGAAC, 2.81.
The same measure, in the same setting: under CGTCAAAGTTCACGGTAACGTAACAGAAAGCAGC stands 0.983.
TTACCAAGGTGAAAGGTCGTAGATGCACGCCTTG showed a PBM binding z-score of 1.07.
ATATCTAGGTAACCAAGTTCAGTGAATGCCGAAC showed a PBM binding z-score of 1.28.
ATCTCAAGGTAAAGTTCAGTGAAAGATCGATAGA yielded a PBM binding z-score of 1.42.
As for CCTACTGGGCCATCAGGGCATTGATATCAACGTT, the PBM binding z-score was found to be 0.633.
As to CCTATGAGTTGACCATAAGGGCAACCGAAGCTCG, the PBM binding z-score is -0.849.
TCTGCTAGGTGAGTTGGTCAGCTAACGAGCTGCC: the PBM binding z-score was found to be 0.145.
GGAACGAGGGCAAAGTTGCTAGCATCTGTCGACG displayed a PBM binding z-score of 0.283.
The sequence ATCGCTAGGTAAGACTCAGTTCAGTGAAGAACGC returned a PBM binding z-score of -0.423.
Sequence ATCTCAAGGTAACAAGTTCAGTGAAAGAGAGGAC displayed a PBM binding z-score of 1.3.
Sequence CCTTACGGCTCACTGACAGGTTATAGCATTTGGA displayed a PBM binding z-score of 0.0543.
As for TCTATTGGTTGAAGGGCAACCGACGAGTCCGTTT, the PBM binding z-score is 0.765.
Regarding TCTATTAGTTGAAGCGCAACCGACGAGTCCGTTT, the PBM binding z-score turned out to be 0.484.
CGCCCAAGGTCATAGGAGGTCAGTGAAGACAGAT yielded a PBM binding z-score of -0.0879.
ATATCTAGGTTAAGGGTCATTCAGGTTGGTTCGC: the PBM binding z-score was found to be 6.43.
In turn, CAAACTAGGTCACGAAAGGTCAAAGTAGAATGAC returned a PBM binding z-score of 2.85.
Consider ACTATTAGTTGACTTAGGGCAACCGGTACGACGC, for which the PBM binding z-score worked out at 0.963.
In turn, CAAACTAGGTCAAAGTCAAAGTCGGTTTGTGCCA registered a PBM binding z-score of 4.97.
In the case of CCTACTGGGCCATTCAGAGGTCATTTATCATATG, the PBM binding z-score was determined as 1.61.
As to TCATATAGGTAAATGCTAGGTTAAAGTCCGATCT, the PBM binding z-score amounted to 1.36.
TTACCAAGGTGAGGGTCGTTGATCCCTCTGTAGA: the PBM binding z-score was -0.596.
Regarding CCTAGCAGGCCAGGGTCAATCAAGCATTTCGCTT, the PBM binding z-score was -1.44.
Take TCTCAAAGTTCAAAGGTAACGTAAGTATCCACAC: the PBM binding z-score worked out at 0.898.
Regarding ATATGTAGGTTATCGGGTCATTTAGTTTGCGCAT, the PBM binding z-score was 1.55.
